We go through 105 compounds from PubChem BioAssay AID1240 (Sanford-Burnham Center for Chemical Genomics, 2008).

The whole screen tested about 50,000 compounds, of which about 800 (1.6%) showed an effect of 50% or more. Only a selection was taken, and strong results are over-represented in it overall.

The target of the assay is Bcl-2-like protein 10 (Homo sapiens) (UniProt Q9HD36). Briefly: Phenotype converters, Bcl-B/TR3 peptide binding displacement, primary biochemical FP (AID 1240).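 Also: 0% = Bcl-B with tracer peptide and DMSO and 100% = tracer peptide lacking Bcl-B.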 As to conditions: GST-Bcl-B / FITC-TR3 peptide fluorescence polarization; stronger effect = higher value; compound at 3.75 mg/L.
Sequence of Bcl-2-like protein 10 (Homo sapiens) (Q9HD36 whole entry, looked up): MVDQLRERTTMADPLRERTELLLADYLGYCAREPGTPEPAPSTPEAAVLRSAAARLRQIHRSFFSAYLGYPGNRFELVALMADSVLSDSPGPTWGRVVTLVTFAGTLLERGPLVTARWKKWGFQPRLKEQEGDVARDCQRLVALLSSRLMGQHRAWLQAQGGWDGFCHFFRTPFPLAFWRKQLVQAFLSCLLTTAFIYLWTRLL
For `CC(=O)Nc1ccc(S(=O)(=O)NC(=O)C23CC4CC(CC(C4)C2)C3)cc1`, the displacement worked out at 0.8%.
The figure for `O=C1C2=C(Nc3ccccc3SC2c2ccc3c(c2)OCO3)c2ccccc21` (stereo not given) is -16.3%; for `CCOc1cccc(C(=O)Nc2ccc(-c3nc4cc(Cl)ccc4o3)cc2)c1` it is 81.3%.
The figure for `CCOc1cc(/C=C2\C(=O)NC(=O)N(c3ccc(Cl)cc3)C2=O)cc(Cl)c1OCC(=O)O` is -2.8%; for `O=C1/C(=C/c2ccccc2)SC(=S)N1c1ccccc1Cl` it is -7.4%.
For `Cc1n[nH]c(C)c1Sc1ccccc1N=Cc1cc(Cl)ccc1O` the value was 0%.
As to `COc1ccc(N2C(=O)NC(=O)/C(=C/c3cccc(O)c3)C2=O)cc1`, the displacement amounted to -6.3%.
As for `COc1ccccc1NC1=C(Cl)C(=O)N(c2ccc(C)cc2C)C1=O`, the displacement was 8.3%.
The figure for `Cc1ccc(OCCNc2cc(Cl)ccc2[N+](=O)[O-])cc1C` is 0.6%.
For `CCSc1nnc2c(n1)OC(c1ccc(C(=O)O)cc1)Nc1ccccc1-2` (stereo not given) the value was 9.9%; for `COc1ccc2c(c1OC)C(=O)N(c1cccc(Cl)c1)C2=O`, -23.7%.
Turning to `CCOC(=O)C1=C(N)OC2=C(C(=O)CCC2)C1c1ccc(Cl)cc1Cl` (stereo not given), the displacement turned out to be -2.9%.
The figure for `NC(=O)c1cc(NC(=O)c2cc3ccccc3cc2O)cc(C(N)=O)c1` is -4.2%.
In the case of `Cc1cccc(N2C(=O)CC(SC(=N)N3N=C(c4cccs4)CC3c3ccc(Br)cc3)C2=O)c1` (stereo not given), the displacement is 5.6%.
The figure for `COc1ccc(/C=C2\SC(=NCc3ccccc3)N(Cc3ccccc3)C2=O)cc1C(=O)O` is 78%; for `COc1ccc(Cl)cc1NC(=O)c1cccc(F)c1` it is -13.8%.
The figure for `CCOC(=O)C(=CNc1ccccc1C(C)C)C(=O)OCC` is -7.2%; for `O=C1c2c(Cl)ccc(Cl)c2C(=O)N1c1ccccc1O` it is 9.8%; for `O=C(COc1ccc(Cl)cc1)Nc1ccc2oc(-c3ccccc3)nc2c1` it is -6.4%.
The figure for `CCN(CC)CCN1C(=O)C(O)=C(C(=O)/C=C/c2ccccc2)C1c1ccccc1[N+](=O)[O-]` (stereo not given) is 3.2%.
As to `O=C(O)CN(c1ccccc1)S(=O)(=O)c1ccccc1[N+](=O)[O-]`, the displacement is 4.7%.
For the compound `CCOC(=O)C1=C(c2ccccc2)N=c2s/c(=C\c3ccc(O)c(OC)c3)c(=O)n2C1c1ccccc1OC` (stereo not given), the displacement came to 43.3%.
For `CN(C)Cc1c(O)ccc2cc(-c3nc4ccccc4s3)c(=O)oc12` the value was 110%.
The figure for `O=c1[nH]c(=S)[nH]c(O)c1C=Nc1cc(Cl)ccc1O` is 3.2%.
For `CC1CCN(C(=O)CN(c2cccc([N+](=O)[O-])c2)S(=O)(=O)c2ccccc2)CC1` the value was 3.3%; for `Cc1ccc([N+](=O)[O-])cc1-c1ccc(/C=C2/C(=O)NC(=O)N(C)C2=O)o1`, -8%; for `CCCCOC(=O)c1sc2nc(N)c(C#N)c(-c3ccc(OC)c(OC)c3)c2c1N`, 167%.
For the compound `CCOC(=O)C1=C(C)N=c2s/c(=C\c3cccc([N+](=O)[O-])c3)c(=O)n2C1c1ccccc1F` (stereo not given), the displacement came to 138%.
For `CCOC(=O)c1c(NC(=O)CC2Nc3cc(C)c(C)cc3NC2=O)sc2c1CCCC2` (stereo not given) the value was 48.8%.
The figure for `O=C(Nc1cc([N+](=O)[O-])ccc1Cl)c1cc(-c2ccc(Cl)cc2)nc2ccccc12` is 13.6%; for `Cc1[nH]c2ccc(Br)cc2c1CC(=O)N/N=C/c1ccc(Cl)c(Cl)c1` it is 5.1%.
With `CCOC(=O)C1=C(O)/C(=C/c2ccc(O)c(OCC)c2)SC1=Nc1ccc([N+](=O)[O-])cc1`, the displacement stood at -5.5%.
For `COC1=C(c2ccccc2)C(=O)c2ccccc2C1=O` the value was -8.5%.
The figure for `COc1cccc(/C=C2\N=C(c3ccccc3OC)OC2=O)c1` is -6%; for `CCOC(=O)C1=C(O)/C(=C/c2ccc(F)cc2)SC1=Nc1ccc([N+](=O)[O-])cc1` it is 59.1%.
For `Cc1ccc2c(Cl)c(C(=O)NCC3CCCO3)sc2c1` (stereo not given) the value was -20.5%; for `COc1ccc(CC(=O)N2CCN(c3cccc(Cl)c3)CC2)cc1OC`, 2%; for `COc1ccc(CC(=O)Nc2sc3c(c2C(=O)Nc2ccccc2Cl)CCCC3)cc1`, -9.7%.
In the case of `COc1ccc(/C=N\N2CCN(c3ccccc3OC)CC2)cc1OC`, the displacement is -6.7%.
Consider `CCOC(=O)C1=C(O)/C(=C/c2ccc(O)cc2)SC1=Nc1ccc([N+](=O)[O-])cc1`, for which the displacement turned out to be -9.8%.
For `Cc1ccc2c(c1)C1C=CCC1C(C(=O)O)N2` (stereo not given) the value was 142%.
`O=C1C(Nc2ccccc2)=CC(c2cccc(F)c2)N1c1ccccc1` (stereo not given): the displacement turned out to be 14.1%.
For `CC(=O)Oc1ccc(C(=O)N2c3ccccc3Sc3ccccc32)cc1` the value was -7.2%.
`COc1ccc(C=C2C(=O)N(C)C(=O)N(C)C2=O)cc1OC`: the displacement is 0.6%.
For `N#C/C(=C\c1c[nH]c2ccccc12)C(=O)Nc1ccc(F)cc1` the value was 15.3%.
For `O=C(O)CCCCCCCCCCN1C(=O)/C(=C/c2cccc(Br)c2)SC1=S` the value was -3.4%; for `Cc1c(C(=O)O)cccc1-n1c(C)ccc1C`, 85.4%; for `CC(NC(=O)c1ccccc1)C12CC3CC(CC(C3)C1)C2` (stereo not given), 39.3%.
In the case of `O=C(/C=C/c1ccc(-c2ccc(Cl)cc2Cl)o1)c1ccco1`, the displacement stood at 3.4%.
For `O=C1/C(=C/c2ccc(Cl)c(Cl)c2)SC(=S)N1Cc1ccco1` the value was 14.2%; for `Cc1cc(C=C2C(=O)NC(=S)NC2=O)c(-c2ccccc2)n1-c1ccccc1`, 162%; for `CCOC(=O)NC12CC3CC(C1)CC(C(F)(F)F)(C3)C2`, 3.2%.
Turning to `CC1CCc2c(sc(NC(=O)/C=C/c3ccc4c(c3)OCO4)c2C(N)=O)C1` (stereo not given), the displacement stood at 144%.
For `COc1ccc(C(=O)O/N=C(\N)c2ccccc2)cc1` the value was -9.3%; for `CC(=O)c1ccc(NC(=O)c2ccc(-c3ccc(Cl)cc3Cl)o2)cc1`, -1.3%; for `COc1ccc(CN=Cc2c(O)n(-c3ccc(OC)cc3)c(=O)[nH]c2=O)cc1`, -3.4%.
For `COc1ccccc1-c1coc2cc(OC(=O)c3ccc(Cl)cc3Cl)ccc2c1=O` the value was 63.9%; for `CCOC(=O)C(C(=O)OCC)C(C(=O)OCC)(C(=O)OCC)C(C(=O)OCC)C(=O)OCC`, 2.1%; for `COc1ccc(-c2cc(C(F)(F)F)n3nc(C(=O)O)c(Cl)c3n2)cc1`, 3.2%.
The figure for `CC(c1ccccc1)N1C(=O)C(=Cc2c(NCC3CCCO3)nc3ccccn3c2=O)SC1=S` (stereo not given) is -14.7%; for `COc1ccc(-n2c(SCC(=O)Nc3ccc(C)cc3)nc(O)c(Cc3ccccc3)c2=O)cc1` it is 22.8%.
In the case of `Cc1cc(Nc2ccc3c(c2)OCO3)n2c(nc3ccccc32)c1C#N`, the displacement was found to be 135%.
Take `O=C(CCN1C(=O)c2ccccc2C1=O)NCC1CCCO1` (stereo not given): the displacement came to 9.6%.
The figure for `CCOC(=O)c1ccc(N/C=C/C(=O)c2ccc(Cl)cc2)cc1` is 59.8%; for `O=[N+]([O-])c1ccc(-c2ccc(/C=C/c3ccc4ccccc4n3)o2)cc1` it is 14.8%.
The figure for `CC(=O)n1cc(/C=C2\N=C(c3ccccc3F)OC2=O)c2ccccc21` is 7.6%.
The figure for `CC1(C)CC(=O)C2=C(C1)Nc1ccccc1NC2c1cccc(Br)c1` (stereo not given) is 2.4%; for `CCOc1ccc(/C=C2/SC(NC(C)=O)=NC2=O)cc1` it is 132%.
As to `Cc1ccc(-c2nc(N/N=C/c3ccccc3)c3ccccc3n2)cc1`, the displacement stood at 6.7%.
The figure for `Cc1ccc(-c2nc3s/c(=C\c4cn(-c5ccccc5)nc4-c4ccccc4)c(=O)n3n2)cc1` is 8.5%.
For `O=C1/C(=C/c2ccc(Br)o2)SC(=S)N1c1cccc(C(F)(F)F)c1` the value was 21.6%; for `Cc1ccc(-c2nc(-c3cccnc3)no2)cc1[N+](=O)[O-]`, 21.4%.
On to `O=C1c2ccccc2C(=O)C1C1=CC(c2ccccc2)C(c2ccccc2)N=N1` (stereo not given), for which the displacement was -10%.
In the case of `COc1cc(/C=C(\C#N)c2nc3ccc(C)cc3[nH]2)cc(OC)c1OC(C)=O`, the displacement was found to be -4.6%.
For `CCOc1ccc(C(=O)Nc2ccc(-c3nc4ccc(C)cc4s3)cc2)cc1` the value was 13.3%.
For `COc1cccc(OCCOc2cccc(/C=c3\sc4nc5ccccc5n4c3=O)c2)c1` the value was 4.4%.
For `COC(=O)c1c(N)sc(C(=O)Nc2ccccc2OC)c1C` the value was 1.7%; for `COc1ccc(Cl)cc1C(=O)Nc1cccc2nsnc12`, 12.8%.
Regarding `COc1ccc(Nc2ncnc3ccc(C)cc23)cc1`, the displacement is 9%.
Consider `COC(=O)c1c(NC(=O)c2ccco2)sc2c1CCC2`, for which the displacement came to 91.1%.
The figure for `CCOc1cc(/C=c2/sc3nc4ccccc4n3c2=O)cc(I)c1OCC` is 77.3%; for `O=C(CCN1C(=O)/C(=C/c2ccc(F)cc2)SC1=S)Nc1cc([N+](=O)[O-])ccc1O` it is 25.6%.
For `CCOc1ccc(Cc2c(C)nc3c(C)cccc3c2Cl)cc1` the value was -5.7%; for `CC(=O)c1cccc(NC(=O)CC2S/C(=N\N=C\c3cccs3)NC2=O)c1` (stereo not given), -3.9%; for `O=C1NC(=O)C(=Cc2ccc(-c3cccc(Br)c3)o2)C(=O)N1`, 81.1%.
For `O=C(CSc1nc2ccccc2s1)Nc1nc2ccccc2s1` the value was 7.4%.
As to `O=S(=O)(O)c1nc2ccccc2n1-c1ccccc1`, the displacement came out at -9.1%.
Consider `CN1C(=O)NC(=O)/C(=C/c2ccc(-c3ccc(Cl)cc3Cl)o2)C1=O`, for which the displacement is 72.6%.
For `CCOC(=O)C1=C(C)NC(=O)CC1c1ccccc1I` (stereo not given) the value was -10.7%; for `CCc1ccccc1NC(=O)c1c(NC(=O)c2ccccc2Br)sc2c1CCC2`, -4.1%.
In the case of `COc1ccc(N2C(=O)NC(=O)/C(=C/c3ccc(-c4ccccc4[N+](=O)[O-])o3)C2=O)cc1`, the displacement was -46.3%.
The figure for `O=c1[nH]c(=O)n(-c2ccc(Cl)cc2)c(O)c1/C=C1/C=CC=N1` is -46%; for `CCOC(=O)C1=C(C)N=c2s/c(=C\c3ccc(C(C)=O)cc3)c(=O)n2C1c1ccccc1` (stereo not given) it is 76.2%.
The figure for `N#C/C(=C/c1ccc(Cl)cc1)C(=O)Nc1cccc(Br)c1` is -9.8%; for `COC(=O)c1ccc(-n2c(C)cc(/C=C3\SC(NC(C)=O)=NC3=O)c2C)cc1` it is 114%.
For `O=C(c1ccc(Cl)cc1)N1CCC(Cc2ccccc2)CC1` the value was 16.4%.
As for `Cc1nc(-c2ccccc2)nc2[nH]ccc(=O)c12`, the displacement came out at 11.9%.
For `O=C(NC(=S)Nc1ccc(-c2nc3ccccc3o2)cc1)c1ccco1` the value was 11.6%.
Regarding `CCOc1ccc(N(CC(=O)Nc2cccc3cccnc23)S(=O)(=O)c2ccccc2)cc1`, the displacement was determined as -39.5%.
The figure for `COc1cc(OC)c(OC)cc1CNc1cccc(C)c1` is 4.3%; for `Cc1ccc(CN2CCN(N=Cc3c(O)ccc4ccccc34)CC2)c(C)c1` it is 0.3%.
For `Cc1ccc(COc2c(Br)cc(/C=C(\C#N)c3nn(-c4ccccc4)c(N)c3C#N)cc2Br)cc1` the value was 11.2%; for `CCN(CC)c1ccc(NC(=O)COc2ccc(OC)cc2)cc1`, -5%.
The figure for `CN(C)/C(=N\S(=O)(=O)c1ccc(Br)cc1)c1ccccc1` is 96.8%.
Take `CCCC(=O)Nc1ccc2nn(-c3ccc(F)cc3)nc2c1`: the displacement was found to be 0.6%.
